# Assays:
# [1] = target: T1, Serine/threonine-protein kinase 17A (Homo sapiens) (UniProt Q9UEE5); conditions: at 10 µM
# T1 sequence (whole entry): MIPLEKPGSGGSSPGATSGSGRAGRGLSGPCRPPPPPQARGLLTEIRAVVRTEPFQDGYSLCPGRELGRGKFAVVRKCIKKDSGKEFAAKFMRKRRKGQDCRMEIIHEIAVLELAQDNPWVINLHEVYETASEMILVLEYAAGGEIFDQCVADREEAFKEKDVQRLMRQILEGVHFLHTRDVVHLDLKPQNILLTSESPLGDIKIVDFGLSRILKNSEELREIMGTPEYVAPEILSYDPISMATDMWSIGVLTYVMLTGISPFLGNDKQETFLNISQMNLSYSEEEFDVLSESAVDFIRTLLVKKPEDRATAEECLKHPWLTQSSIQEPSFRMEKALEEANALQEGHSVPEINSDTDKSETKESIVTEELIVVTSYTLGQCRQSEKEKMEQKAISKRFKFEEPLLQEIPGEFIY
# [2] = target: T2, Dual specificity tyrosine-phosphorylation-regulated kinase 2 (Homo sapiens) (UniProt Q92630); conditions: at 1 µM
# T2 sequence (whole entry): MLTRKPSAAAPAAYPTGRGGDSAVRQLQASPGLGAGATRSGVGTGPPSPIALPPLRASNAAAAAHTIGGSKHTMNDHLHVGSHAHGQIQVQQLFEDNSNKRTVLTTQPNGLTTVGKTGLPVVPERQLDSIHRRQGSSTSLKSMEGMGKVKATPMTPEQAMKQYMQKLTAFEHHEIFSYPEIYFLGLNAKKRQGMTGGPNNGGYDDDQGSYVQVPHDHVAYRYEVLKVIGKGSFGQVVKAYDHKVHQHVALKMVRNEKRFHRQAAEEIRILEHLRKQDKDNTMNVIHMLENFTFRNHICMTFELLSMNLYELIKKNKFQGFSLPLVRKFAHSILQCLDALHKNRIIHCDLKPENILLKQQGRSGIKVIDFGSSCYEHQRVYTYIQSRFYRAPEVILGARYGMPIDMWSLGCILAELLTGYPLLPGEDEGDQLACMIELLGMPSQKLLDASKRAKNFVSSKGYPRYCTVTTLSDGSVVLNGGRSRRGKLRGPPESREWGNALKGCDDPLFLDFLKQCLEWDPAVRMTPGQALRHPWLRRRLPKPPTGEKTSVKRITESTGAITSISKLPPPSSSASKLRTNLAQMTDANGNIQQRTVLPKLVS
# [3] = target: T2, Dual specificity tyrosine-phosphorylation-regulated kinase 2 (Homo sapiens); conditions: at 10 µM
# [4] = target: T3, Ephrin type-A receptor 1 (Homo sapiens) (UniProt P21709); conditions: at 1 µM
# T3 sequence (whole entry): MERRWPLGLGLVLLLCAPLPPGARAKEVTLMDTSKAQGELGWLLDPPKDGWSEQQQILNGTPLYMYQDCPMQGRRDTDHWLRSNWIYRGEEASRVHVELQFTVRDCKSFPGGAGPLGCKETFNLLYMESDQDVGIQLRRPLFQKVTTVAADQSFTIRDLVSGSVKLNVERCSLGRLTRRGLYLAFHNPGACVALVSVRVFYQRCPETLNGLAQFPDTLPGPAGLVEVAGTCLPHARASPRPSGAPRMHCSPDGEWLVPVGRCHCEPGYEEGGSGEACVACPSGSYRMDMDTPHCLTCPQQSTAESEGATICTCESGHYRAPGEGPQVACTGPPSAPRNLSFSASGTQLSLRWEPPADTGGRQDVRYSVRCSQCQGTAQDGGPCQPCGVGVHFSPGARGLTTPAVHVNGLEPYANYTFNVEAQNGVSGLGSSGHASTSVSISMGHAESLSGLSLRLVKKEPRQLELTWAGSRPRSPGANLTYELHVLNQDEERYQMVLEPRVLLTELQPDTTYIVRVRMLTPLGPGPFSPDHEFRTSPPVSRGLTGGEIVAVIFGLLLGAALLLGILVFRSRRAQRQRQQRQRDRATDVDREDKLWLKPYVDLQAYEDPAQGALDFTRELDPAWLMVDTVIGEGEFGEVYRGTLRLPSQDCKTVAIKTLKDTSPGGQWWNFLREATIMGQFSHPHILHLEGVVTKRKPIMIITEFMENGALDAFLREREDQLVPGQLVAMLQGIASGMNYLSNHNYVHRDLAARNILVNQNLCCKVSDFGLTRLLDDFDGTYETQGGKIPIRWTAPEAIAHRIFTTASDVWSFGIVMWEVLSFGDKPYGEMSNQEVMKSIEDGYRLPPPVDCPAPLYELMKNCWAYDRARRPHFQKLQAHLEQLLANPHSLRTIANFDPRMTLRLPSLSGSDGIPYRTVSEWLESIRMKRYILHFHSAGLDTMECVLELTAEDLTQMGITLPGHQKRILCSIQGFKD
# [5] = target: T3, Ephrin type-A receptor 1 (Homo sapiens); conditions: at 10 µM
# [6] = target: Ephrin type-A receptor 2 (Homo sapiens) (UniProt P29317); conditions: at 1 µM
# [7] = target: Ephrin type-A receptor 2 (Homo sapiens) (UniProt P29317); conditions: at 10 µM
# [8] = target: T4, Ephrin type-A receptor 3 (Homo sapiens) (UniProt P29320); conditions: at 1 µM
# T4 sequence (whole entry): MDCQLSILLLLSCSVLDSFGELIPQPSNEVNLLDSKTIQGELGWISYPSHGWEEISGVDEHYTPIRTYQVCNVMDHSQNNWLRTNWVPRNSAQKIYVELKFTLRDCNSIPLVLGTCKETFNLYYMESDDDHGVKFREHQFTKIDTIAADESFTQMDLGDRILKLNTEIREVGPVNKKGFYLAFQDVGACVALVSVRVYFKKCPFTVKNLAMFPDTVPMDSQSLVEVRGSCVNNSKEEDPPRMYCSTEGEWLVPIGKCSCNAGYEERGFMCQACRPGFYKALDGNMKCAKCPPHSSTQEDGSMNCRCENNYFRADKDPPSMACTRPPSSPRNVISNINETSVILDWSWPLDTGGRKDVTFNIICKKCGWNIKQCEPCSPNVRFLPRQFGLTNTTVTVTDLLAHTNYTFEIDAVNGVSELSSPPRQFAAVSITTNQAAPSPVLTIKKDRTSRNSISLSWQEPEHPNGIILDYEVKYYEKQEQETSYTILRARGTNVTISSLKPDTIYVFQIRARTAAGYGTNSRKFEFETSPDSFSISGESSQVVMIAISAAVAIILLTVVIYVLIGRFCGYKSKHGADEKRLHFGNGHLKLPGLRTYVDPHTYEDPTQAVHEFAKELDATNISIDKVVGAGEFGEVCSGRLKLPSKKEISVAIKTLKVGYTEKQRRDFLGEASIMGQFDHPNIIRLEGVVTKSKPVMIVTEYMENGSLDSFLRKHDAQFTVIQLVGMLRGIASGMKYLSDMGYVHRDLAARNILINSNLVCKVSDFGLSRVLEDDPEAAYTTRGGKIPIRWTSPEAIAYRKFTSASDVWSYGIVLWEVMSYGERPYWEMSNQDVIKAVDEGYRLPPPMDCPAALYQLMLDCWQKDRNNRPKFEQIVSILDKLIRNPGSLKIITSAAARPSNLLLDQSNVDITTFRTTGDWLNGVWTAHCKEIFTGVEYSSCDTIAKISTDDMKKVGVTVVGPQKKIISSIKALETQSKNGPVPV
# [9] = target: T4, Ephrin type-A receptor 3 (Homo sapiens); conditions: at 10 µM
# [10] = target: Ephrin type-A receptor 4 (Homo sapiens) (UniProt P54764); conditions: at 1 µM
# [11] = target: Ephrin type-A receptor 4 (Homo sapiens) (UniProt P54764); conditions: at 10 µM
# [12] = target: Ephrin type-A receptor 5 (Homo sapiens) (UniProt P54756); conditions: at 1 µM
# [13] = target: Ephrin type-A receptor 5 (Homo sapiens) (UniProt P54756); conditions: at 10 µM
# [14] = target: Ephrin type-A receptor 7 (Homo sapiens) (UniProt Q15375); conditions: at 1 µM
# [15] = target: Ephrin type-A receptor 7 (Homo sapiens) (UniProt Q15375); conditions: at 10 µM
# [16] = target: T5, Ephrin type-A receptor 8 (Homo sapiens) (UniProt P29322); conditions: at 1 µM
# T5 sequence (whole entry): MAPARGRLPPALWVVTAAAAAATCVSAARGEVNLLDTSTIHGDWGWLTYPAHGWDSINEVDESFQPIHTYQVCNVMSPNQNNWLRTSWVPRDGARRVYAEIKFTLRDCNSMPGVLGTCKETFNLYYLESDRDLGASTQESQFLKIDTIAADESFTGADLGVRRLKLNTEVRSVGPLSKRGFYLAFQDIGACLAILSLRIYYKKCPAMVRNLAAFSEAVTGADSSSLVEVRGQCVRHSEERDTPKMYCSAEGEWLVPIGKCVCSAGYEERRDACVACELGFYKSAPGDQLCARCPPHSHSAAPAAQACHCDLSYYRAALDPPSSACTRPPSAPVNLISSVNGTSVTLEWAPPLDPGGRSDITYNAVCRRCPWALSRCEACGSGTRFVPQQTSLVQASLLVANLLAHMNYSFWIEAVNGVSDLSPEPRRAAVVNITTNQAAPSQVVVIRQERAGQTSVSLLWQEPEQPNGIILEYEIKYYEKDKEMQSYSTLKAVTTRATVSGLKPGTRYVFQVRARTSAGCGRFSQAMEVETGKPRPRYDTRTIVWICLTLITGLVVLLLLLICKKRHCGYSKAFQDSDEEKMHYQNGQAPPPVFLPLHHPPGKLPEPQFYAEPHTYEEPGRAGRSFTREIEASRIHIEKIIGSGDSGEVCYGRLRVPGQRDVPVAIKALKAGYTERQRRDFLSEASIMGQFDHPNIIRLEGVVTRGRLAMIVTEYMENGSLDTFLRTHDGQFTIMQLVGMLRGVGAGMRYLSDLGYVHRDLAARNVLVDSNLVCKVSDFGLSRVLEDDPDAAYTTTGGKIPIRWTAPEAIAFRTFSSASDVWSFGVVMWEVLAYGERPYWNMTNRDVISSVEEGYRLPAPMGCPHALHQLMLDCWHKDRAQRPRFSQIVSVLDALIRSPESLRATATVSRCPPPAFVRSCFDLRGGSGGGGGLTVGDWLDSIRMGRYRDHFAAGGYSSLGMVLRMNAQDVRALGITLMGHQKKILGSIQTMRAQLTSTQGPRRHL
# [17] = target: T5, Ephrin type-A receptor 8 (Homo sapiens); conditions: at 10 µM
# [18] = target: T6, Ephrin type-B receptor 1 (Homo sapiens) (UniProt P54762); conditions: at 1 µM
# T6 sequence (whole entry): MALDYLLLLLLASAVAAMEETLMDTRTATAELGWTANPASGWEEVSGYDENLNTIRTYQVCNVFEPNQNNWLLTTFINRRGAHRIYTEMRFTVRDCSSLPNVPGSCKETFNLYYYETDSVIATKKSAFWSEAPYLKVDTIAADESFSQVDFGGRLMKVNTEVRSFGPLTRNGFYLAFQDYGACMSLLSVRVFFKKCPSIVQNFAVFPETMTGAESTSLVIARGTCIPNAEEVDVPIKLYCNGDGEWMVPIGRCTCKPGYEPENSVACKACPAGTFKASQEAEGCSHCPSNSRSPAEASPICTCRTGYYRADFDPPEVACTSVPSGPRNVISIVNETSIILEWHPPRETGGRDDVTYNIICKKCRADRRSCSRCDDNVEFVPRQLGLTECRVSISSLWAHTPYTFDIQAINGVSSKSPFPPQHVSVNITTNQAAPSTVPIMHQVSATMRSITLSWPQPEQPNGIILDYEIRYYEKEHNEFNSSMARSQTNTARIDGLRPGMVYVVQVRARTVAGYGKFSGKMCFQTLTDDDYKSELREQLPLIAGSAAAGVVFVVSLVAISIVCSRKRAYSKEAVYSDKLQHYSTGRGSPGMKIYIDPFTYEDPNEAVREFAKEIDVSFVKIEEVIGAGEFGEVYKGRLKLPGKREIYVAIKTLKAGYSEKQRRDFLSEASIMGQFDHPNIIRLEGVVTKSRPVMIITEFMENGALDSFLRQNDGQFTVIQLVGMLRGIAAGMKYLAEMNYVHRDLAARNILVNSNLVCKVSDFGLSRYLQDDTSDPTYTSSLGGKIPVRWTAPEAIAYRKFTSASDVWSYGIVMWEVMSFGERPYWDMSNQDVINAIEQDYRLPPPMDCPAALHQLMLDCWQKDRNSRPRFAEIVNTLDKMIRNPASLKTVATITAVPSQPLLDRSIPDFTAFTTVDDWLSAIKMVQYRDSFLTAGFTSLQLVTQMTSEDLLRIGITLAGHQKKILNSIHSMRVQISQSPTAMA
# Ephrin type-A receptor 7 (Homo sapiens), sequence (Q15375 28-998 limits assumed): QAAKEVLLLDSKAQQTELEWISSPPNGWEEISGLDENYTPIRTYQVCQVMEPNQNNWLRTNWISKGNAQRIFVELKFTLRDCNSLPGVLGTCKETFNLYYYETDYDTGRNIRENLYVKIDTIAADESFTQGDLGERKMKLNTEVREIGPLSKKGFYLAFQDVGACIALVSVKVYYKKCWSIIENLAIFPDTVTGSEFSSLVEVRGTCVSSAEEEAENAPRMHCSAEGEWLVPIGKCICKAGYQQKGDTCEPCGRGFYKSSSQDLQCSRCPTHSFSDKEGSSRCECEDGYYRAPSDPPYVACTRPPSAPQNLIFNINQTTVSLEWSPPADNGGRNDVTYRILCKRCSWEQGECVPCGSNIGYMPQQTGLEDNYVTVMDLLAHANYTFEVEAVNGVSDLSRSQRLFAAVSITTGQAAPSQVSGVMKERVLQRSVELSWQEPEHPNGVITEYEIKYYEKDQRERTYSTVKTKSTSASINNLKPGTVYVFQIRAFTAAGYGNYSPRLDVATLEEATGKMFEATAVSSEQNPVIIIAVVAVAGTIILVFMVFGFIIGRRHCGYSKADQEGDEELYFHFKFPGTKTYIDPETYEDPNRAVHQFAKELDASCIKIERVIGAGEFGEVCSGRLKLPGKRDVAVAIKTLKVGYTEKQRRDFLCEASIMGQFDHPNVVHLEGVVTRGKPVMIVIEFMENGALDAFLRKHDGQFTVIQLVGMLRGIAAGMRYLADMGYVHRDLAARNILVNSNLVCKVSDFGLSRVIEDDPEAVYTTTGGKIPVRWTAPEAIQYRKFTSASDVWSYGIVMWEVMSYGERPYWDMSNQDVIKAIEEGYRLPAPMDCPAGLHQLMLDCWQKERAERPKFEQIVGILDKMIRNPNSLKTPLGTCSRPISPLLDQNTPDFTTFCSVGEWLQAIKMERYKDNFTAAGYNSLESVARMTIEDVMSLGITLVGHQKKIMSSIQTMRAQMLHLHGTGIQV
# Ephrin type-A receptor 5 (Homo sapiens), sequence (P54756 whole entry): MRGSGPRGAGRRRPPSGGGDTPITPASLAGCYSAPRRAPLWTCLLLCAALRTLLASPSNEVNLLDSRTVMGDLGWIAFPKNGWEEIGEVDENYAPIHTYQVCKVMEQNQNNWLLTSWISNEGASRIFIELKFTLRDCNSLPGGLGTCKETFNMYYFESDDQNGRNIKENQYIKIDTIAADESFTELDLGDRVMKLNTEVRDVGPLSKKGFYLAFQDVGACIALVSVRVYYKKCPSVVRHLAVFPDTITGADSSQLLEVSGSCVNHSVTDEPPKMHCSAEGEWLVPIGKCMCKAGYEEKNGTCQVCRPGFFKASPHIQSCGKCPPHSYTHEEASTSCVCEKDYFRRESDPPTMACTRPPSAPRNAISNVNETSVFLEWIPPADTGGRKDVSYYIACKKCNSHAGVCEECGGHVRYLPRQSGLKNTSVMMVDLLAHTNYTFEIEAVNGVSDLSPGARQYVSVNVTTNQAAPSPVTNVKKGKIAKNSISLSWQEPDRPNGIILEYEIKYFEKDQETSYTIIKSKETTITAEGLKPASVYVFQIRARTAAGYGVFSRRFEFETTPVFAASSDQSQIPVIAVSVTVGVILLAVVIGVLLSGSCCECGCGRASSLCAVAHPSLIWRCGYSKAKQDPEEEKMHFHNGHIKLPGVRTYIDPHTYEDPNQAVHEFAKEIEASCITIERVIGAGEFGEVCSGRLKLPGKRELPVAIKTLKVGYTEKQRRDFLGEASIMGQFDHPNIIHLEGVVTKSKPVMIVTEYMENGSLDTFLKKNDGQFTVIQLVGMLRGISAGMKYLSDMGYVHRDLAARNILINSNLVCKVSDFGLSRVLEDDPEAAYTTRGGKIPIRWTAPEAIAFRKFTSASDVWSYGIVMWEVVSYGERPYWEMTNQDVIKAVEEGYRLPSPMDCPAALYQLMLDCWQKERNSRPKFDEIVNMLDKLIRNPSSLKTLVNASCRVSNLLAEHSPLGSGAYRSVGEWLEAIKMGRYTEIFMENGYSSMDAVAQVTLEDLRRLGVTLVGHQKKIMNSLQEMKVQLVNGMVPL
# Ephrin type-A receptor 4 (Homo sapiens), sequence (P54764 whole entry): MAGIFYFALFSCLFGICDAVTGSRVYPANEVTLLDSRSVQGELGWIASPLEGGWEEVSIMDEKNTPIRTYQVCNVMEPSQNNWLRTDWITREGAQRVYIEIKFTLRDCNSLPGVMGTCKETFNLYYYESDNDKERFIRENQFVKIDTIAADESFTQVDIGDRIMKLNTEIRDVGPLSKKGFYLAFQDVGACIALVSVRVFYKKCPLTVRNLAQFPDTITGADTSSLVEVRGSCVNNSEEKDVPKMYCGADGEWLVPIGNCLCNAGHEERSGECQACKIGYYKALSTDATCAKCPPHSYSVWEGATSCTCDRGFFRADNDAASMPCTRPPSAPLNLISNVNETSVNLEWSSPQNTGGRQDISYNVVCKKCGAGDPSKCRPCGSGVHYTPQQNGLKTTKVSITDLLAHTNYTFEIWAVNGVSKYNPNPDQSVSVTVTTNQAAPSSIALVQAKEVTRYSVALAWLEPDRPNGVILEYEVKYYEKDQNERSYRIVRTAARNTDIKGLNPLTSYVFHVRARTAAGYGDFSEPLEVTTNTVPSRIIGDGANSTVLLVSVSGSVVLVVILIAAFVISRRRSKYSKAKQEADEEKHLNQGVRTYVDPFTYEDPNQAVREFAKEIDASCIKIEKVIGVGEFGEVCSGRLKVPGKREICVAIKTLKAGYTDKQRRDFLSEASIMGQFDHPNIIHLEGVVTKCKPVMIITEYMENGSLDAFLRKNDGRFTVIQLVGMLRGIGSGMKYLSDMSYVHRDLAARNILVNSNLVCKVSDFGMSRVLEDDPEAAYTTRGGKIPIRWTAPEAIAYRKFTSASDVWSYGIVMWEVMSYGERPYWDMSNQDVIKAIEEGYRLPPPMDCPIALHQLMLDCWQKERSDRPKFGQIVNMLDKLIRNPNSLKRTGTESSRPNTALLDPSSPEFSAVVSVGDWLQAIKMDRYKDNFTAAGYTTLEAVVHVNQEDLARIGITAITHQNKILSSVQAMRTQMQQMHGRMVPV
# Ephrin type-A receptor 2 (Homo sapiens), sequence (P29317 whole entry): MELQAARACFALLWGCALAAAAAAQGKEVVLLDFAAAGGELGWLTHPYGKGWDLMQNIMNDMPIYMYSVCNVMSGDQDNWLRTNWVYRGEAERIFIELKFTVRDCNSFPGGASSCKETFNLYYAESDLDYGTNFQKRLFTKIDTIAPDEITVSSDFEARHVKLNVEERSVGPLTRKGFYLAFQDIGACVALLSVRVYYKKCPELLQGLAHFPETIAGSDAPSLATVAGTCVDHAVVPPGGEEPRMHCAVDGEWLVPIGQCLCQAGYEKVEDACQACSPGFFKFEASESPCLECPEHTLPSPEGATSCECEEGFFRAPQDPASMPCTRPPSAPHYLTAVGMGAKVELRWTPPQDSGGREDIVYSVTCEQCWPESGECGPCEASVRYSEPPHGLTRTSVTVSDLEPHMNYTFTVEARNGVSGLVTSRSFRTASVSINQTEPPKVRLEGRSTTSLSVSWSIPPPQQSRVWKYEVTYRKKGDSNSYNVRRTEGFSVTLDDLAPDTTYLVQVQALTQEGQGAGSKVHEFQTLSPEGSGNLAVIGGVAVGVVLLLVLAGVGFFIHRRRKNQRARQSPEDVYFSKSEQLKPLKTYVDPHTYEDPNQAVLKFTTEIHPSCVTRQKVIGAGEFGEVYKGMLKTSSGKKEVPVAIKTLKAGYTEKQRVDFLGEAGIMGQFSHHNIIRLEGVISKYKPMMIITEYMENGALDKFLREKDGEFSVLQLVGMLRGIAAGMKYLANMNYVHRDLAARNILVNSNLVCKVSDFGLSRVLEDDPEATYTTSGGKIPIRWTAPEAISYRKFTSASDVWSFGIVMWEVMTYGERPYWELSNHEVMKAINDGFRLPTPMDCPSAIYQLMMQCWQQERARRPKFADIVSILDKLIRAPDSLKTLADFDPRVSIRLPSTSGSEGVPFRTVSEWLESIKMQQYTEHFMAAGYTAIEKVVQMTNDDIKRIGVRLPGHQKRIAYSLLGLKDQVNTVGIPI
Structure (SMILES),residual activity [1] [%],residual activity [2] [%],residual activity [3] [%],residual activity [4] [%],residual activity [5] [%],residual activity [6] [%],residual activity [7] [%],residual activity [8] [%],residual activity [9] [%],residual activity [10] [%],residual activity [11] [%],residual activity [12] [%],residual activity [13] [%],residual activity [14] [%],residual activity [15] [%],residual activity [16] [%],residual activity [17] [%],residual activity [18] [%]
c1ccc2c(-c3ccncc3)c[nH]c2c1,60,77,21,87,69,104,92,106,92,109,98,102,111,99,84,96,92,108
CC(C)n1cnc2/c(=N/c3cccc(Cl)c3)nc(NCCO)[nH]c21,83,95,69,86,42,82,65,82,54,110,75,102,43,83,43,97,77,81
COc1ccc(OC)c2c(=S)c3ccccc3[nH]c12,97,90,66,113,88,96,101,90,97,100,105,101,96,92,89,96,100,97
Cn1cc(/C=C2\C(=O)Nc3ccc(S(N)(=O)=O)cc32)c2ccccc21,3,102,99,89,107,100,72,50,13,96,89,54,53,32,9,88,54,66

# From ChEMBL document CHEMBL2218924, “A broad activity screen in support of a chemogenomic map for kinase signalling research and drug discovery” (Biochem J, 2013)
